The campaign covered roughly 310,000 compounds. About 2,200 (0.71%) showed an effect of 50% or more. The effect is printed as a negative number. The list comes from a sample in which strong results are over-represented; it also holds similar structures and randomly drawn compounds.
target: human ether-à-go-go-related gene (hERG) potassium channel (human, UniProt Q12809); assay: primary screen, population patch clamp on CHO cells stably expressing hERG; higher = less effect of the substance
Sequence (Q12809 whole entry, looked up): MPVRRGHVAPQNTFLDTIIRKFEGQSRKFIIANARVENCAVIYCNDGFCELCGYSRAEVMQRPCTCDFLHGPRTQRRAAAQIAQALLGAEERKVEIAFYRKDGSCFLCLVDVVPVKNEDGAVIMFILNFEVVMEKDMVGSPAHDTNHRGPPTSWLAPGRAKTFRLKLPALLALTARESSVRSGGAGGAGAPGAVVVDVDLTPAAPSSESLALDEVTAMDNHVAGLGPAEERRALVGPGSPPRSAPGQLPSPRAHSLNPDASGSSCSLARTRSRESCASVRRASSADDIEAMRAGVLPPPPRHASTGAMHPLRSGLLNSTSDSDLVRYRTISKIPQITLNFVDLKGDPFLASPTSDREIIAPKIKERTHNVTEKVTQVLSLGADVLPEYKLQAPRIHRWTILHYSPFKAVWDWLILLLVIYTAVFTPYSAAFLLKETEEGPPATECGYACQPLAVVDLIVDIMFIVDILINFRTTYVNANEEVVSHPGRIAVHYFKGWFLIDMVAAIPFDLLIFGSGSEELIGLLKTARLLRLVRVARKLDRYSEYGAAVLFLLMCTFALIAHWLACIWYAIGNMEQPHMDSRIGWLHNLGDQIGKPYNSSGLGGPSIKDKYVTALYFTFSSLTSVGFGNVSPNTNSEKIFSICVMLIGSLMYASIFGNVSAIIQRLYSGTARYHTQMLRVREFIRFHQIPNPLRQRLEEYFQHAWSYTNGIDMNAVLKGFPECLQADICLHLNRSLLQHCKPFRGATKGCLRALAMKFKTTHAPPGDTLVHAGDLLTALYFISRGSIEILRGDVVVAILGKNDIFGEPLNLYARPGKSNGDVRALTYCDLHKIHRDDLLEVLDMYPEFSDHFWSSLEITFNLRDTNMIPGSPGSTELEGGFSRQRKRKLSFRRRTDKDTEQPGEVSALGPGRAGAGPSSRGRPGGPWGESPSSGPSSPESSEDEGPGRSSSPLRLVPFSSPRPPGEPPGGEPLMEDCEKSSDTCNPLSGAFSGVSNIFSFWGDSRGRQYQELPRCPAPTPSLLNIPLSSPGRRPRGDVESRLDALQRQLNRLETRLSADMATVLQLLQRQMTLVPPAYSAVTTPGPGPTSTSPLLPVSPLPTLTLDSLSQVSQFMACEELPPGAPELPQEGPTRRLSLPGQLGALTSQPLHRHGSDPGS

| SMILES | hERG current change (%, negative = inhibition) at 1uM |
| --- | --- |
| Cc1nc(C)c(-c2csc(Nc3ccc(O)c(C(=O)O)c3)n2)s1 | 13.6% |
| O=C(Nc1ccnn1C1CCN(Cc2cccc(F)c2F)CC1)C1CCCC1 | 8% |
| O=C(NCCCN1CCN(c2ccccc2F)CC1)Nc1ccc(F)cc1 | -47.6% |
| CC(CCc1ccc(O)cc1)NCCc1ccc(O)c(O)c1.Cl (stereo not shown) | 2.55% |
| NC(=O)C1(N2CCCCC2)CCN(CC(=O)Nc2ccccc2-c2ccccc2)CC1 | 15.5% |
| CCN1CCN(P2(=O)C=C(c3ccccc3)OC(c3ccccc3)=C2)CC1 | -86.5% |
| COc1ccc(NC(=O)C2CCN(C(=O)c3ccc(OC)cc3)CC2)cc1 | -69.6% |
| Cc1ccc(CN2C3=NCCCN3c3ccccc32)cc1.Cl | -29.6% |
| CCc1nc(SCC(=O)NC2CC2)c2c(C)c(C)sc2n1 | -4.16% |
| Cc1ccc(N2C(=O)C(CN3CCOCC3)C2c2ccccc2)cc1 (stereo not shown) | -1.12% |
| COc1cc(CN2CCN(Cc3ccc4cc(F)ccc4n3)CC2CCO)cc(OC)c1 (stereo not shown) | -21.6% |
| O=C(NC1CCCN(C2Cc3ccccc3C2)C1)c1ccc(F)cc1Cl (stereo not shown) | -72.9% |
| CC(=O)Nc1ccc(NC(=O)COc2ccc(S(=O)(=O)NC(C)c3ccccc3)cc2)cc1 (stereo not shown) | 17.5% |
| CCOC(=O)N1CCN(C(=O)COC(=O)c2ccc(O)cc2O)CC1 | 16.8% |
| Cl.O=C(NCCN1CCCC1)c1ccc(Br)cc1 | 3.38% |
| CCN(C(=O)CSc1n[nH]c(-c2cccs2)n1)C1CCS(=O)(=O)C1 (stereo not shown) | 11.8% |
| O=C(O)CC(NC(=S)NCc1ccccc1)C(=O)O (stereo not shown) | -7.52% |
| O=c1c2cccc3c2c(nn1CN1CCOCC1)-c1ccccc1-3 | -15.3% |
| Cc1ccc(C(=O)c2c3ccc(C(F)(F)F)cc3[n+]([O-])n2CCC(N)=O)cc1 | -28.8% |
| CN(C)c1ccc(NC(=O)CN2CCN(c3ccc(F)cc3)CC2)cc1 | -3.53% |
| CSCCC(=O)N(C)CC1CCCN(CCc2cccc(C(F)(F)F)c2)C1 (stereo not shown) | -55.1% |
| O=C(c1cc(-c2ccc(Cl)cc2)n(-c2ccc(Cl)cc2)n1)N1CCOCC1 | -56.8% |
| Cl.OC(COC(c1ccc(Cl)cc1)c1ccc(Cl)cc1)CN1CCc2ccccc2C1 (stereo not shown) | -6.99% |

| SMILES | hERG current change (%, negative = inhibition) at 1uM |
| --- | --- |
| COc1ccc(C2(C#N)CCC(=O)N2c2ccccc2)cc1 (stereo not shown) | 8.4% |
| Cc1ccc(S(=O)(=O)N2CCOC23CCN(C(=O)C(=O)NCCC(C)C)CC3)cc1 | 4.48% |
| CCOC(=O)C1(CCOc2ccccc2)CCN(Cc2ccc3nonc3c2)CC1 | 0.31% |
| Cc1ccc(-c2nn3nnnc3c3ccccc23)cc1 | 12.9% |
| COC(=O)c1cc(NC(=O)CSc2nnc(N)s2)ccc1Cl | 13.6% |
| O=C(O)CC1SC(=O)N(CC(=O)c2ccccc2)C1=O (stereo not shown) | 8.06% |
| Cc1c(NC(=S)N2CCN(c3cccc(Cl)c3)CC2)c(=O)n(-c2ccccc2)n1C | 9.46% |
| CCOC(=O)C1(CC2CCCCO2)CCN(Cc2ccc(OC)cc2F)CC1 (stereo not shown) | -19.8% |
| C=CCN1CCN(C(c2cc(OC)ccc2OC)c2nnnn2CC2CCCO2)CC1.Cl (stereo not shown) | 12.4% |
| COc1ccc(NC(=O)CCN2CCN(S(=O)(=O)c3ccc(Cl)cc3)CC2)cc1 | 2.03% |
| CCN(CC(=O)NCc1ccc(Cl)cc1)C(=O)CCC(=O)c1ccc(F)cc1 | -52.2% |
| COc1ccc(S(=O)(=O)N2CCOCC2)cc1NC(=O)CCc1cc(OC)c(OC)c(OC)c1 | 2.32% |
| Cc1nc(SC2CCOC2=O)c2c(C)c(C)sc2n1 (stereo not shown) | 4.94% |
| CCn1cc(C2N3CC4(C)CN2CC(C)(C3)C4=O)c2ccccc21 (stereo not shown) | 4.63% |
| O=C1OC(c2ccccc2)c2ccccc21 (stereo not shown) | 9.85% |
| Cl.N=c1n(CCN2CCCCC2)c2ccccc2n1CC(O)c1ccc(Cl)c(Cl)c1 (stereo not shown) | -70.4% |
| CCOC(=O)CSc1nnc(CSc2nc3ccccc3s2)n1C | 6.96% |
| CC(Cc1ccccc1Sc1ccccc1O)N(C)C.Cl (stereo not shown) | 3.67% |
| Cc1ccc(S(=O)(=O)N2CCN(c3ccc([N+](=O)[O-])c4cccnc34)CC2)cc1 | 7.53% |
| CCCCCCn1c(SCC(C)C)nc2c1c(=O)[nH]c(=O)n2C | 10.1% |
| CC(Nc1nc(N2CCCCC2)nc2ccccc12)c1ccccc1 (stereo not shown) | -14.4% |
| O=c1c2ccccc2nc(SCCN2CCCCC2)n1CCc1ccccc1 | -10% |
| COc1ccc(CCn2c(NCCCN3CCOCC3)nc3c2c(=O)[nH]c(=O)n3C)cc1 | 7.24% |

| SMILES | hERG current change (%, negative = inhibition) at 1uM |
| --- | --- |
| Cc1ccc(S(=O)(=O)NCCC(=O)N2CCCCCCC2)cc1 | 22.3% |
| CCCn1cc(CN2CCC(Cc3cccc(F)c3)(C(=O)OCC)CC2)c(C)n1 | -60.3% |
| NC(=O)C1CCN(C(=O)N2c3ccccc3Sc3ccccc32)CC1 | 0.149% |
| COc1ccc(N2CCN(C(=O)c3ccc(N4CCCCS4(=O)=O)cc3)CC2)cc1 | 10.7% |
| COc1ccc(C(=O)N2CCN(c3cccc(Cl)c3)CC2)cc1S(=O)(=O)NC1CC1 | -79.6% |
| O=S(=O)(Nc1cc(Sc2cccc3cccnc23)c(O)c2ccccc12)c1ccc(F)cc1 | 13.4% |
| CCN(CC)CCN(Cc1cc2ccc(C)cc2[nH]c1=O)C(=O)Nc1ccc(Cl)cc1 | -78.4% |
| O=C(CSc1ccc2nnc(-c3cccnc3)n2n1)NCc1ccc2c(c1)OCO2 | 4.47% |
| CCCN=C(C)c1c(-c2ccccc2)[nH]n(-c2nc3ccccc3s2)c1=O | 7.75% |
| Cc1cccc(OCc2n(CC(=O)OC3CC(C)CCC3C(C)C)c3ccccc3[n+]2C)c1.[Cl-] (stereo not shown) | -12.2% |
| CN(C)CC(C)(C)CNC(C(=O)Nc1ccc(Cl)cc1C(F)(F)F)c1ccccc1 (stereo not shown) | -72.3% |
| O=C(c1cncc(Br)c1)N1CCN(c2ccc([N+](=O)[O-])cc2)CC1 | -62.2% |
| CC(=O)Nc1ccc(N/C(N)=N/c2nc(C)cc(C)n2)cc1 | 8.5% |
| COC(=O)C1=C(C)NC(=O)C1(Nc1nccs1)C(F)(F)F (stereo not shown) | 8.37% |
| COc1ccc(CCNC(=O)/C=C/c2ccc3ccccc3n2)cc1OC | 10.9% |
| CCOC(=O)c1cc(-c2ccc(Cl)cc2)nc2c1c(C)nn2CCC#N | 10.9% |
| CN(CC(=O)Nc1ccc(F)cc1)C(=O)Cn1nnc(-c2ccccc2)n1 | 7.23% |
| CS(=O)(=O)N1CCN(c2ccnc3cc(Cl)ccc23)CC1 | -81.3% |
| CCC(=O)c1ccc(OCC(O)Cn2nc(C)cc2C)cc1 (stereo not shown) | 7.89% |
| COc1ccc2[nH]c(C)c(C(=O)CN3CCN(C/C=C/c4ccccc4)CC3)c2c1 | 5.17% |
| O=C(NCCc1ccc(F)cc1)c1cc([N+](=O)[O-])ccc1N1CCOCC1 | -98.2% |
| CC(=O)c1c(C)[nH]c(C(=O)OCc2ccc(F)cc2Cl)c1C | 10.6% |
| CCn1c(/C=C/Nc2ccccc2)[n+](CC)c2cc(Cl)c(Cl)cc21.[I-] | -87.2% |

| SMILES | hERG current change (%, negative = inhibition) at 1uM |
| --- | --- |
| CC1(c2cnc(Nc3ccccc3)s2)CCC(=O)O1 (stereo not shown) | 11.7% |
| Clc1ccc2c(N3CCCC3)ccnc2c1 | -25.9% |
| COc1cc(OC)c(CN2CCC(CO)(CCOc3ccccc3)CC2)c(OC)c1 | -87.7% |
| Cc1cc2nc3ccc(N(C)C)cc3nc2cc1N | 13.3% |
| N#Cc1cn(CCCOc2ccccc2)c2ccccc12 | 11.3% |
| CCOC(=O)c1[nH]c2ccc(Br)cc2c1NC(=O)CCN1CCC(C)CC1 | -36.9% |
| O=C(O)C(=O)O.O=[N+]([O-])c1ccc(OCCCCN2CCc3ccccc3C2)cc1 | -81.1% |
| C/C(=N\O)C(=O)NCCN(C)C | 13.6% |
| COc1ccc(C2CC(C(F)(F)F)n3nc(C(=O)N(C)Cc4cn(C)nc4C)c(Cl)c3N2)cc1 (stereo not shown) | -3.33% |
| COC(=O)c1cc2sccc2n1CC(=O)Nc1ccc(OC)c(OC)c1OC | 9.49% |
| CC(C)(C)Nc1nc(Cl)nc(N(C#N)CN2C(=O)c3ccccc3S2(=O)=O)n1 | 16.1% |
| Cl.N=c1n(Cc2ccccc2)c2ccccc2n1CC(O)COc1ccccc1 (stereo not shown) | -55.8% |
| Cc1cccc(C(=O)NCC2CCN(C(=O)c3cccc(C)c3)CC2)c1 | -2.21% |
| O=[N+]([O-])c1ccccc1/C=C\C=N\N1CCN(c2ccccc2)CC1 | -7.95% |
| COc1ccc(CN2CCC(C(=O)c3cccc(Cl)c3)CC2)cc1 | -66.8% |
| COC(=O)c1oc2ccc(OC)cc2c1N | 14.9% |
| O=C(NCCc1ccccc1F)/C(=C/c1cccnc1)NC(=O)c1ccccc1 | -3.24% |
| COc1ccccc1N1CCN(c2ccnc3cc(Cl)ccc23)CC1 | 7.78% |
| CCC(=O)c1ccc(OCC(O)CN2CCCCC2)cc1.Cl (stereo not shown) | 3.96% |
| CC(C)(C)NC(=S)N/N=C\c1ccc(-c2ccc([N+](=O)[O-])cc2)o1 | 13.3% |
| COCCNC(=S)N1CCN(c2ccc(Cl)cc2)CC1 | 1.27% |
| COc1ccc(CN2CCN(CCCc3ccccc3)CC2)c(OC)c1 | -64.9% |
